Screening data as filed in PubChem.
An excerpt weighted towards active compounds, which were near 4% of everything screened.
CF NFkB inh – blocks PAF-induced NF-kB reporter in cystic fibrosis cells; inhibition, % at 5 µM; KKLEB NF-kB-GFP reporter, GFP fluorescence overnight; actives 0.86% (n = 360,000); AID 588850;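 active = at least 50% inhibition at 5 µM, scaled per plate between neutral and stimulator controls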;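 note: PAF is a Pseudomonas aeruginosa culture filtrate used as stimulus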
Peg3 prom inh-1 – Peg3 promoter activity inhibition. HeLa PEG-Prom luciferase reporter, luminescence, overnight. inhibition, % at 20 µM. actives 1.7% (n = 360,000). AID 588405;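 active = inhibition of at least 50% at 20 µM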
TWEAK-Fn14 inh – TWEAK-Fn14 signaling inhibition. actives 2% (n = 360,000). TWEAK-stimulated Fn14 reporter cells, luciferase luminescence, 8 h. inhibition, % at 10 µM. AID 1159606; in the data active = inhibition above about 50%
KKLEB cytotox – CF airway cell cytotoxicity counter-screen | KKLEB CF airway cells viability, ATPlite luminescence, overnight; hits give low values; cells stimulated with P. aeruginosa culture filtrate | actives 0.36% (n = 360,000) | activity change (cytotoxicity), % at 5 µM;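 active = corrected activity change at or below -50% at 5 µM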
TROY signal inh – inhibitors of TROY-dependent NF-kB signaling. Q293 LMP1-TROYcd NF-kB luciferase reporter, 4 h. inhibition, % at 10 µM. actives 0.98% (n = 360,000);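 active = compounds whose plate-normalised and pattern-corrected inhibition of the luciferase reporter signal at the single screening dose is 50% or more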
HIF-2a inh – inhibitors of HIF-2a | actives 0.72% (n = 360,000) | 786-0 RCC cells HIF-2a reporter, luciferase luminescence, overnight | inhibition, % at 18.8 µM;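 active = inhibition of the luminescence signal of 40% or more relative to plate controls, in a single-dose primary screen at 18.75 µM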
Peg3 prom inh-2 – confirmation of Peg3 promoter inhibitors; shares compounds with Peg3 prom inh-1; HeLa PEG-Prom luciferase reporter, luminescence, overnight; inhibition, % at 20 µM; actives 84% (n = 1,300);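 active = at 20 µM dose, 40% or more inhibition averaged across four replicates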
Mdm2-MdmX confirm – confirmation of inhibitors of human Mdm2/MdmX interaction, set 2. shares compounds with HIF-2a inh. AID 504601. inhibition, % at 8 µM. SaOS-2 split-luciferase Mdm2/MdmX complementation, luminescence. actives 99% (n = 740);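 active = mean inhibition of the luminescence signal across two replicates at or above 26 percent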
Target sequence (O15151 whole entry, looked up): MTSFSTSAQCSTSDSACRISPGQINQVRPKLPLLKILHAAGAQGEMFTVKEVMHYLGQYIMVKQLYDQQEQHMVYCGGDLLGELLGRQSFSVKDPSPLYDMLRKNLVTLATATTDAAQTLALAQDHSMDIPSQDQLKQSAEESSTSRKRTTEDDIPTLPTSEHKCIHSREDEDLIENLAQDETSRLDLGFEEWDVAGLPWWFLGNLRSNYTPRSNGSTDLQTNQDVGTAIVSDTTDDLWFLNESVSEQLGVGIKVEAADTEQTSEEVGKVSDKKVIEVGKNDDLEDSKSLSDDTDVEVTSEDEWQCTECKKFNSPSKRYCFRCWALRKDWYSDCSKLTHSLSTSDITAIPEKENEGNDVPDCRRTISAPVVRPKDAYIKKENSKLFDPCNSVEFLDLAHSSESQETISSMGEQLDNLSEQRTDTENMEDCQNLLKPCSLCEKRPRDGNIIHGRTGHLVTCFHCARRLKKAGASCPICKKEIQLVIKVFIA
Target sequence (Q00987 whole entry, looked up): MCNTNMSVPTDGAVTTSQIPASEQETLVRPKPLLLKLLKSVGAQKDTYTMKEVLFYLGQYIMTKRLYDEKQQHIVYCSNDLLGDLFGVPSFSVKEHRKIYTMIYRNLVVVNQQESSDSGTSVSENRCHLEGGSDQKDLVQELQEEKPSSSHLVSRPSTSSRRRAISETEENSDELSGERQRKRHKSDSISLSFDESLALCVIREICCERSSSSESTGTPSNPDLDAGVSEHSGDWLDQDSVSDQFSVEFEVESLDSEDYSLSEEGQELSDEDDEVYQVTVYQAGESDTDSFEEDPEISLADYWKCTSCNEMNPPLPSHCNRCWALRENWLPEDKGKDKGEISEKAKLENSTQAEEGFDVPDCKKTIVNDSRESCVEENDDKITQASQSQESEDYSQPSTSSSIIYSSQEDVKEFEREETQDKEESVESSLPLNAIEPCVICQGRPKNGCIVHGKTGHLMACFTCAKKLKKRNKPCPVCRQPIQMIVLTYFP
HIF-2a inh conf – confirmation of HIF-2a inhibitors. shares compounds with HIF-2a inh. 786-0 RCC cells, HIF-2a luciferase reporter luminescence, overnight. inhibition, % at 18.8 µM. actives 56% (n = 1,800). AID 651580;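 active = mean inhibition across four replicates of at least 40 percent at the single tested concentration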
HIF-1a counter – counter-screen for HIF-2a inhibitors: HIF-1a inhibition in MiaPaCa-2 cells. shares compounds with HIF-2a inh. MiaPaCa-2 HIF-1a luciferase reporter, desferoxamine, overnight. inhibition, % at 18.8 µM. actives 72% (n = 1,800);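 active = mean inhibition of the reporter signal across four replicates at the single tested dose of 50% or more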
Of the large screens only hits and unclear results are named; the others gave an inactive call (follow-up assays come after a bar, where shown).

C(=N\Nc1ccc2ccccc2n1)/c1ccc2c(c1)OCCO2	Peg3 prom inh-1 79, TWEAK-Fn14 inh 101, TROY signal inh 88, HIF-2a inh 71 | Peg3 prom inh-2 77 | HIF-2a inh conf 91 | HIF-1a counter 100
O=C(NCC1CCCO1)c1cc(-c2ccc(Cl)cc2Cl)on1 (stereo not drawn)	none
Cc1nn(CC(=O)NCCCN2CCN(Cc3ccccc3)CC2)c(=O)c2cc(-c3ccccc3)nn12	none
COc1ccc2[nH]c(=O)c(CN(CCO)S(=O)(=O)c3ccc(C)cc3)cc2c1	none
CCCc1nc2oc3c(NCCCN(C)C)ncnc3c2c2c1CCCC2	Peg3 prom inh-1 92 | Peg3 prom inh-2 93 | Mdm2-MdmX confirm 101
COCCn1c(C)cc(C2=NNC(=NC3CC3)SC2)c1C	Peg3 prom inh-1 104, TWEAK-Fn14 inh 102, TROY signal inh 86, HIF-2a inh 93 | Peg3 prom inh-2 95 | Mdm2-MdmX confirm 101 | HIF-2a inh conf 99 | HIF-1a counter 105
Cc1ccc2nc(C)cc(Nc3ccc([N+](=O)[O-])cc3)c2c1	Peg3 prom inh-1 104, HIF-2a inh 53 | Peg3 prom inh-2 98 | HIF-2a inh conf inactive | HIF-1a counter 95
CC(=O)n1c(-c2ccccc2)c(CO)c2ccccc21	none
CC1(c2ccccc2)CCC(=O)NC1 (stereo not drawn)	none
O=C1C(Cl)=C(Nc2ccc(O)cc2)C(=O)c2ccccc21	CF NFkB inh 108, Peg3 prom inh-1 107, KKLEB cytotox -82, TROY signal inh 64, HIF-2a inh 94 | Peg3 prom inh-2 96 | Mdm2-MdmX confirm 103
CCOc1ccc(NC(=O)c2ccccn2)cc1	Peg3 prom inh-1 67, TWEAK-Fn14 inh 95, TROY signal inh 72, HIF-2a inh 56 | Peg3 prom inh-2 46 | HIF-2a inh conf 70 | HIF-1a counter 71
CC1=C(C(=O)OCc2ccc3c(c2)OCO3)C(c2ccccc2)NC(=O)N1 (stereo not drawn)	CF NFkB inh 84, Peg3 prom inh-1 51, TWEAK-Fn14 inh 87, TROY signal inh 59 | Peg3 prom inh-2 62 | Mdm2-MdmX confirm 96
O=C(Nc1nnc(SCC(=O)N2CCCc3ccccc32)s1)c1ccccc1	none
c1ccc(COn2c(-c3ccccc3)nc3c2CCc2nonc2-3)cc1	none
CC(NC(=O)c1ccc([N+](=O)[O-])o1)C12CC3CC(CC(C3)C1)C2 (stereo not drawn)	CF NFkB inh 100, Peg3 prom inh-1 86, KKLEB cytotox -70, HIF-2a inh 64 | Peg3 prom inh-2 77 | HIF-2a inh conf inactive | HIF-1a counter 103
Cc1ccc(-c2nc3cc(N)ccc3o2)cc1Br	none
COc1cc(NC(=O)c2cc3c(Cl)nc4ccccc4c3s2)cc(OC)c1OC	none
O=C(CNC(=O)c1cccc(F)c1)N/N=C/C=C/c1ccccc1	none
O=C(O)c1ccc(N/N=C/c2ccc3c(c2)OCO3)cc1	Peg3 prom inh-1 94, TWEAK-Fn14 inh 102, TROY signal inh 82, HIF-2a inh 86 | Peg3 prom inh-2 82 | HIF-2a inh conf 90 | HIF-1a counter 88
CC(=O)CSc1ccc(-c2nc3cc(C)c(C)cc3[nH]2)cn1	Peg3 prom inh-1 84, TWEAK-Fn14 inh 102, TROY signal inh 88, HIF-2a inh 67 | Peg3 prom inh-2 71 | HIF-2a inh conf 85 | HIF-1a counter 100
CN(CC(=O)Nc1ccccc1Cl)C(=O)CN1C(=O)C2CCCCC2C1=O (stereo not drawn)	none
O=C(O)c1ccc(N/N=C/c2ccc(C(F)(F)F)cc2)cc1	Peg3 prom inh-1 66, TWEAK-Fn14 inh 90, HIF-2a inh 45 | Peg3 prom inh-2 52 | HIF-2a inh conf 68 | HIF-1a counter inactive
O=C(CN1C(=O)NC(c2ccccc2)(c2ccccc2)C1=O)NCc1cccs1	none
